# Sampled rows, rich in hits. Any-hit rate of the full collection: about 12%.
# Pf growth 96h: P. falciparum growth inhibition at 96 hours; P. falciparum luciferase reporter growth, 96 h; Potency, µM (highest dose often 28.7 µM), without a hit: at the highest dose activity change, negative = inhibition, most hits filed as inhibitors; 6.9% of 320,000 active; AID 504834; also: % is scaled to controls: 0 for no effect and ±100 for the full control effect
#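 96 h incubation, 37 C, 5% CO2, of luciferase-reporter P. falciparum-infected RBCs (2% hematocrit, 0.05% parasitemia final) with test compounds; endpoint luminescence.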
# Pf growth 48h: inhibits P. falciparum growth in the first generation, 48 h; P. falciparum luciferase growth in erythrocytes, 48 h; Potency, µM (top dose mostly 28.7 µM), for inactives: at the top dose activity change, negative = inhibition, hits mostly inhibitors; 5.9% of 310,000 active; AID 504832; also: % is scaled to controls: 0 for no effect and ±100 for the full control effect
#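 Growth was read as firefly luciferase luminescence after a 48 h, 37 C, 5% CO2 exposure of compounds to reporter-bearing P. falciparum cultures (0.1% parasitemia, 2% hematocrit final) in Albumax-supplemented RPMI 1640.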
# AMA1-RON2 inh: inhibitors of Plasmodium falciparum AMA1-RON2 interaction. AlphaScreen AMA1-biotinylated RON2 peptide binding. Potency, µM (highest dose often 58.2 µM), without a hit: top-dose activity change, negative = inhibition, most hits filed as inhibitors. 0.2% of 360,000 active. AID 720542;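 also: 0% = vehicle wells and -100% = peptide control; nearly all actives have a fitted effect of over 45% in size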
#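 AMA1 (3D7) with his tag at 25 nM final met compounds first, then biotinylated RON2 peptide at 25 nM; detection used donor plus acceptor beads, 10 µg/mL apiece, read by AlphaScreen after 30 min at room temperature.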
# NS1 function inh: inhibitors of influenza NS1 protein function | Potency, µM (highest dose often 46.1 µM), for the others: at the top dose activity, positive = more growth | 0.4% of 270,000 active | AID 2326; calls by dose curve; also: actives are rising curves; nearly all actives have a fitted effect of over 50% in size
#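 S. cerevisiae expressing influenza A NS1, grown in glucose, washed, then diluted 1:100 into pH 6.0 -URA galactose medium with 23 nl compound. Growth recovery read as OD600; NS1-free strain serves as control.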
# SARS PLP yeast: inhibitors of SARS-CoV papain-like protease in yeast; S. cerevisiae expressing SARS-CoV PLpro, growth rescue; Potency, µM (doses to about 32.9 µM), without a hit: top-dose activity, positive = growth rescue, hits mostly activators; 0.19% of 330,000 active; calls by dose curve; also: 0% is about no effect; nearly all actives have a fitted effect of over 55% in size
# HCV inh: HCV inhibition | Huh7.5.1 HCVcc-Cre infection, luciferase reporter, 44 h | 3.4% of 340,000 active | AID 651820 | Potency, µM (highest dose often 41.8 µM), inactives show at the highest dose activity change, negative = inhibition, hits mostly inhibitors; also: % is scaled to controls: 0 for no effect and ±100 for the full control effect
#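 Antiviral activity was scored by luciferase reporter output from cells infected with HCVcc-Cre (~0.5 moi) in presence of compound, 44 h infection period, cells seeded 1,000/well 4 h prior.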
# Numbers without * were called inactive; ? = inconclusive; · = no result given; [ ] = another dose, or the depositor's remark. Unless noted, calls follow the shape of the dose curve; as a rule, active = well fitted curve in the direction sought with a large enough effect; inconclusive = small, poorly fitted or top-dose-only effect, or another doubt; inactive = no such curve, though single readings can be large; an effect the other way counts as inactive or inconclusive. Potency is read from the fitted curve at half-maximal effect.
SMILES,Pf growth 96h,Pf growth 48h,AMA1-RON2 inh,NS1 function inh,SARS PLP yeast,HCV inh
C=CCn1c(Sc2ccccc2)nc2c1c(=O)[nH]c(=O)n2C,7.8%,11.7µM*,0.9%,2.6%,7.4%,5.3%
CCOc1ccccc1CNC(=O)c1cc2oc3ccccc3c2n1C,·,?,-17.7%,-7.0%,-3.0%,?
CCOC(=O)C1=C(c2ccccc2)NC(SCC)=C(C#N)C1c1cccnc1 (configuration not stated),8.28µM*,?,0.6%,2.3%,-1.0%,-5.1%
CCCCCCC(C)(C)c1ccc([C@@H]2C[C@H](O)CC[C@H]2CCCO)c(O)c1,5.22µM*,4.65µM*,4.7%,-66.8%,·,?
NNC(=O)c1ccc(S(=O)(=O)N2CCc3ccccc32)cc1,33.6%,11.7µM*,156.6%,?,-1.7%,2.9%
COc1ccc(C(=O)N/N=C/c2c[nH]c3ccccc23)cc1,-15.8%,27.2%,5.1%,1.7%,2.0%,6.9%
CCOC(=O)C1CCN(C(=O)CCN2C(=O)C3C4C=CC(C4)C3C2=O)CC1 (configuration not stated),5.22µM*,28.1%,1.0%,1.0%,-1.7%,13.1%
CCOC(=O)c1c(NC(C)=O)sc2c(OCC(O)CNC(C)(C)C)c(Br)ccc12 (configuration not stated),16.0%,67.7%,-3.8%,-0.2%,0.2%,4.47µM*
Cc1ccc2c(c1)C1C=CCC1C(C(=O)O)N2 (configuration not stated),2.62µM*,?,·,8.1%,-13.1%,0.9%[0.335 µM]
COc1cccc(CNc2ncnc3cc(OC)c(OC)cc23)c1,?,?,-0.1%,1.2%,-3.3%,-14.6%
Cc1ccc(C2/C=C\CC(NC(=O)OCC3c4ccccc4-c4ccccc43)CC(=O)N2Cc2ccccc2)cc1 (configuration not stated),·,·,-16.1%,·,5.2%,17.8µM*
Cc1cnc(C(=O)Nc2cccc3ncccc23)cn1,?,2.2%,22.0%,-10.3%,-8.6%,1.9%
CCOc1ccc(N2CC(C(=O)NC3CCSC3=O)CC2=O)cc1 (configuration not stated),22.9%,17.9%,-10.1%,6.1%,-1.1%,5.1%
COC(=O)c1sccc1S(=O)(=O)Nc1ccc(S(N)(=O)=O)cc1,8.8%,16.2%,-16.2%,-1.1%,1.3%,-4.5%
CCc1cc(C(=O)N2CCN(C(=O)c3ccccc3)CC2)sc1C,?,?,-7.7%,·,-4.3%,?
CCOC(=O)C1=C(C)N=c2s/c(=C/c3ccccc3)c(=O)n2C1c1ccc(OC)c(OC)c1 (configuration not stated),?,?,-3.2%,2.7%,3.3%,-4.2%
COCCNC(=O)/C(C#N)=C/c1c(N2CCN(c3cccc(Cl)c3)CC2)nc2c(C)cccn2c1=O,?,13.1µM*,-4.8%,3.1%,-2.6%,?
COc1cc(NS(=O)(=O)c2ccc(NC(=O)COc3cccc(C)c3)cc2)nc(OC)n1,-0.2%,27.3%,12.2%,?,2.2%,11.8%
C=CCNC(=O)C1CCN(S(=O)(=O)c2ccc(Br)cc2)CC1,·,10.4µM*,1.5%,-11.4%,10.1%,-15.4%
O=C(CN1C(=O)NC2(CCCCC2)C1=O)Nc1ccc2[nH]c(=O)[nH]c2c1,20.5%,0.0%,-0.4%,·,-10.0%,0.0%
CC1CCc2cc(F)ccc2N1S(=O)(=O)c1ccc(F)cc1 (configuration not stated),?,-9.0%,-2.0%,-17.6%,8.91µM*,7.1%
O=C(OCCCOC(=O)c1ccc([N+](=O)[O-])o1)c1ccc([N+](=O)[O-])o1,6.0%,13.1µM*,10.5%,·,·,-17.2%
CC(=O)Nc1ccc(NC(=O)c2cc(S(=O)(=O)N3CCCCC3)ccc2N2CCOCC2)cc1,·,·,1.6%[11.6 µM],·,·,34.6%
O=C(Nc1ccc(F)c(Cl)c1)c1ccc2sc([C@@H]3O[C@H](CO)[C@H](O)[C@H](O)[C@H]3O)nc2c1,·,·,10.9%,·,·,·
COC(=O)C1=C(C)N(CCc2ccc(OC)c(OC)c2)C(=O)C1,·,·,4.2%,13.1%,5.5%,-2.2%
